According to PubChem BioAssay (NCATS):
Results filed as inconclusive are left out. Active and inactive are the calls of the source. Calls follow the shape of the dose curve; as a rule, active = well fitted curve in the direction sought with a large enough effect; inconclusive = small, poorly fitted or top-dose-only effect, or another doubt; inactive = no such curve, though single readings can be large; an effect the other way counts as inactive or inconclusive. Where a SMILES comes first, the peptide text is derived from it. [ ]: non-standard residue; d: D form. ξ: configuration not given here. ξPhe(βξ-Me) = CC(c1ccccc1)C(N)C(=O)O; GABA = NCCCC(=O)O

Tests used:
[1] = target: Glutathione peroxidase 1 (Homo sapiens) (UniProt P07203); experiment: Primary qHTS Assay for Inhibitors of Recombinant Selenoprotein Glutathione Peroxidase 1 (GPX1) (AID 1845191); details: recombinant GPX1, GR-coupled NADPH fluorescence, 15 min; series mostly up to 48.8 µM; also: nearly all actives have a fitted effect of over 65% in size; as to activity, negative = inhibition: % is scaled to controls: 0 for no effect and ±100 for the full control effect
Procedure, shortened: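 NADPH consumption tracked by fluorescence at 340/450 nm between t=0 and t=15 min, room temperature. Final mix: 10 nM GPX1, 100 nM glutathione reductase, 1 mM GSH, 0.5 mM NADPH, 0.5 mM cumene hydroperoxide, 0.01% BSA; 30 min compound–enzyme preincubation.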

[2] = target: Phospholipid hydroperoxide glutathione peroxidase GPX4 (Homo sapiens) (UniProt P36969); experiment: Primary qHTS Assay for Inhibitors of Recombinant Selenoprotein Glutathione Peroxidase 4 (GPX4) (AID 1845192); details: recombinant GPX4, GR-coupled NADPH fluorescence, 15 min; series mostly up to 50 µM; also: nearly all actives have a fitted effect of over 65% in size; as to activity change, negative = inhibition: % is scaled to controls: 0 for no effect and ±100 for the full control effect
Procedure, shortened: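 NADPH consumption followed by fluorescence at 340/450 nm, t=0 and after 15 min at room temperature. Reaction started with cumene hydroperoxide (0.5 mM final) after 30 min compound–GPX4 preincubation; final 200 nM GPX4, 100 nM GR, 1 mM GSH, 0.5 mM NADPH.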

[3] = target: Luciferin 4-monooxygenase (Photinus pyralis) (UniProt P08659); experiment: Primary firefly luciferase (FLuc) qHTS assay for identification of artifact compounds. (AID 1845220); details: purified firefly luciferase, luminescence, 5 min; series mostly up to 54.1 µM; also: nearly all actives have a fitted effect of over 60% in size;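 as to activity change, negative = inhibition: plate controls were DMSO vehicle for no effect and no enzyme for full effect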
Procedure, shortened: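 Compounds sat 15 min at room temperature with 10 uM luciferin and 10 uM ATP (pH 7.6 Tris acetate). Firefly luciferase (10 nM final) was then added, and luminescence was read 5 min later. Data normalized to no-enzyme and DMSO controls were Hill-fitted.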

[4] = Primary fluorescence-based thiol-reactive (MSTI) qHTS assay for identification of artifact compounds. (AID 1845221); details: MSTI thiol-reactivity probe, 1 h; series mostly up to 53.8 µM; also: nearly all actives have a fitted effect of over 65% in size; also: potency is read from the fitted curve at half-maximal effect;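 as to activity change, negative = thiol reactive: thiol-reactive compounds lower the probe fluorescence signal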
Procedure, shortened: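 In PBS pH 7.4 with 2% DMSO, each compound met 4 uM MSTI for one hour at ambient temperature, shielded from light, before fluorescence detection.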

[5] = system: Nanoluciferase (engineered Oplophorus gracilirostris luciferase); experiment: Primary Nanoluciferase (NLuc) qHTS assay for identification of artifact compounds. (AID 1845222); details: NLuc-conditioned medium, Nano-Glo luminescence, 5 min; series mostly up to 54.1 µM;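 also: 0% = DMSO and -100% = no enzyme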
Procedure, shortened: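 Luminescence from secreted NLuc (filtered, 1:55-diluted S16 cell medium) read 5 min after Nano-Glo substrate; compounds preincubated 15 min, RT. Hill fits of inhibition normalized to DMSO and no-enzyme.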

[6] = Primary redox qHTS assay for identification of artifact compounds. (AID 1845223); details: Amplex Red/HRP redox cycling with DTT, fluorescence; series mostly up to 53.8 µM;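 also: 0% = DMSO and 100% = reference compound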
Procedure, shortened: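 Redox-cycling detection via DTT (250 uM final) oxidation coupled to Amplex Red (25 uM)/HRP (250 mU/mL) in HBSS. 15 min preincubation plus 30 min after DTT, room temperature. Ex/Em 525/598 nm; 4-parameter Hill fit against DMSO and 10 uM DA3003.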

Chain of Phospholipid hydroperoxide glutathione peroxidase GPX4 (Homo sapiens) (P36969 whole entry, looked up): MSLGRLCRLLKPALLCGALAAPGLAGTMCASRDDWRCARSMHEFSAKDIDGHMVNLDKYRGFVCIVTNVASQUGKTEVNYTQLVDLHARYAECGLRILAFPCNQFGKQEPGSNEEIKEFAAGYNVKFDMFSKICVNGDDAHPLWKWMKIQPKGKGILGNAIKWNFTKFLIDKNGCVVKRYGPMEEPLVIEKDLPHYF
Chain of Glutathione peroxidase 1 (Homo sapiens) (P07203 whole entry, looked up): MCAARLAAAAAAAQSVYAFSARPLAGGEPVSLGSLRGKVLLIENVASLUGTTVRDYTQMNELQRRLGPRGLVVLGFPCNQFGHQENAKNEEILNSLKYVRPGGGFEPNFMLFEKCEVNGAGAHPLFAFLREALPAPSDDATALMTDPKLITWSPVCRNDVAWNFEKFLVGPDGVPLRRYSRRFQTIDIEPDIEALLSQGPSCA

CC(=O)OC1C[C@]2(C)C(O)CC(C)=C[C@H](OC(=O)c3ccc(O)cc3)C2[C@]1(O)C(C)C (stereo partly specified)
inactive: Potency [1] | Potency [2] | Potency [3] | Potency [4] | Potency [5] | Potency [6]

Cc1cc(C(=O)Nc2cccc(C(=O)Nc3cccc(C(F)(F)F)c3)c2)on1
inactive: Potency [1] | Potency [2] | Potency [3] | Potency [4] | Potency [5] | Potency [6]

COC(=O)c1cc(OC)c(O[C@@H]2O[C@@H](C)[C@H](O)[C@@H](O)[C@H]2O)c(OC)c1
inactive: Potency [1] | Potency [2] | Potency [3] | Potency [4] | Potency [5] | Potency [6]

CC(C)c1cc(C(=O)N2CC[C@@H](NC(=O)C3CC3)C2)n[nH]1
inactive: Potency [1] | Potency [2] | Potency [3] | Potency [4] | Potency [5] | Potency [6]

CC(C)=CCC/C(C)=C/CC/C(C)=C/COC1OC(COC2OCC(OC3OCC(O)C(O)C3O)C(O)C2O)C(O)C(OC2OC(C)C(OC3OC(C)C(OC4OCC(OC5OC(C)C(O)C(O)C5O)C(O)C4O)C(O)C3O)C(O)C2O)C1O (stereo unspecified)
inactive: activity, negative = inhibition [1] 1.32% [at 9.52 µM] | activity change, negative = inhibition [2] 4.38% [at 9.73 µM] | outcome [3] inactive [at 11.6 µM] | activity change, negative = thiol reactive [4] 139% [at 11.5 µM] | activity, negative = inhibition [5] -0.192% [at 11.6 µM] | redox activity (% of DA3003) [6] 11.7% [at 11.5 µM]

COC(=O)C1=COC(O[C@@H]2O[C@H](CO)[C@@H](O)[C@H](O)[C@H]2O)[C@H]2[C@@H]1[C@H](OC(=O)CCc1ccc(O)cc1)C[C@]2(C)O (stereo partly specified)
inactive: Potency [1] | Potency [2] | Potency [3] | Potency [4] | Potency [5] | Potency [6]

C=C(C(=O)O)C1CC(O)C2(C)CCCC(=C)C2C1 (stereo unspecified)
inactive: Potency [1] | Potency [2] | Potency [3] | Potency [4] | Potency [5] | Potency [6]

CC(=O)O[C@@H]1[C@H](O)[C@@H](O[C@@H]2O[C@@H](C)[C@H](O[C@@H]3OC[C@@H](O)[C@H](O[C@@H]4OC[C@@H](O)[C@H](O)[C@H]4O)[C@H]3O)[C@@H](O[C@@H]3O[C@H](CO)[C@@H](O)[C@H](O)[C@H]3O)[C@H]2O)[C@H](OC(=O)[C@]23CCC(C)(C)C[C@H]2C2=CCC4[C@@]5(C)CC[C@H](O[C@@H]6O[C@H](C(=O)O)[C@@H](O)[C@H](O[C@@H]7OC[C@@H](O)[C@H](O)[C@H]7O)[C@H]6O[C@@H]6O[C@H](CO)[C@H](O)[C@H](O)[C@H]6O)[C@@](C)(C=O)C5CC[C@@]4(C)[C@]2(C)CC3)O[C@@H]1C (stereo partly specified)
inactive: activity, negative = inhibition [1] -4.56% [at 9.52 µM] | activity change, negative = inhibition [2] 2.64% [at 9.73 µM] | activity change, negative = inhibition [3] 3.61% [at 6.45 µM] | activity change, negative = thiol reactive [4] 306% [at 6.41 µM] | activity, negative = inhibition [5] 0% [at 6.45 µM] | redox activity (% of DA3003) [6] -0.0347% [at 6.41 µM]

CC1=C(CCC(C)O[C@@H]2O[C@H](CO)[C@@H](O)[C@H](O)[C@H]2O)C(C)(C)CCC1=O (stereo partly specified)
inactive: Potency [1] | Potency [2] | Potency [3] | Potency [5] | Potency [6]
active: Potency [4] 6.56 µM

CCNC(=O)Nc1ncc(-c2cc(-c3c(C)cc(OC)cc3C)nc(-c3cnccn3)n2)s1
inactive: Potency [1] | Potency [2] | Potency [3] | Potency [4] | Potency [5] | Potency [6]

CC1(C)C[C@H](O)C[C@@]2(C)OC(=O)C=C12
inactive: Potency [1] | Potency [2] | Potency [3] | Potency [5] | Potency [6]
active: Potency [4] 39.8 µM

CCOc1ccc2nc(SCCN3CCOCC3)[nH]c2c1
inactive: Potency [1] | Potency [2] | Potency [3] | Potency [4] | Potency [5] | Potency [6]

C=C[C@H]1C(O[C@@H]2O[C@H](CO)[C@@H](O)[C@H](O)[C@H]2O)OC=C2C(=O)N3CCc4c([nH]c5ccccc45)C3CC21 (stereo partly specified)
inactive: Potency [1] | Potency [2] | Potency [3] | Potency [4] | Potency [5] | Potency [6]

CC1NC(=O)CCCNC(=O)C(Cc2c[nH]c3ccccc23)NC(=O)C(C)NC(=O)C(C(C)C)NC(=O)C(C(C)c2ccccc2)NC(=O)C(C(C)C)NC1=O (stereo not drawn) (cyclo([GABA]AV[ξPhe(βξ-Me)]VAW); configuration not given here)
inactive: Potency [1] | Potency [2] | Potency [3] | Potency [4] | Potency [5] | Potency [6]

OC[C@H]1O[C@@H](Oc2ccccc2)[C@H](O)[C@@H](O)[C@@H]1O
inactive: Potency [1] | Potency [2] | Potency [3] | Potency [5] | Potency [6]
active: Potency [4] 21.2 µM

Cc1noc(=O)c2ccc(NC(=O)C(O)(CC(C)(C)c3cccc4c3OCC4)C(F)(F)F)cc12 (stereo unspecified)
inactive: Potency [1] | Potency [2] | Potency [3] | Potency [4] | Potency [5] | Potency [6]

CC1=C2C(O)C(=O)OC(c3ccoc3)C2(C)CCC1O (stereo unspecified)
inactive: Potency [1] | Potency [2] | Potency [3] | Potency [4] | Potency [5] | Potency [6]

CC(C)c1ccc(CO)cc1O[C@@H]1O[C@H](CO)[C@@H](O)[C@H](O)[C@H]1O
active: Potency [4] 13.1 µM
inactive: Potency [1] | Potency [2] | Potency [3] | Potency [5] | Potency [6]

CC1CCCCN1S(=O)(=O)c1ccc(N2CCCC2=O)cc1 (stereo unspecified)
inactive: Potency [1] | Potency [2] | Potency [3] | Potency [4] | Potency [5] | Potency [6]

C[C@@H]1CN(Cc2ncccn2)C[C@H]1c1nc2c(cnn2C2CCOCC2)c(=O)[nH]1
inactive: Potency [1] | Potency [2] | Potency [3] | Potency [4] | Potency [5] | Potency [6]

CC1=CC(=O)CC(C)(C)C1/C=C/C(C)O[C@@H]1O[C@H](CO)[C@@H](O)[C@H](O)[C@H]1O[C@@H]1OC[C@](O)(CO)[C@H]1O (stereo partly specified)
inactive: Potency [1] | Potency [2] | Potency [3] | Potency [4] | Potency [5] | Potency [6]
